# Measured values published in publication PMC11062922 (Nature Chemical Biology, 2023).
# Like-named read-outs stand apart in the source and are kept apart here.
# What was measured:
# Design in all cases: species or system human, MV4-11 + K-562 + COLO205 + SK-N-BE2 + OVCAR-8
# [1] = test system: MAP3K5; settings: read-out: apparent Kd; compound concentrations: 100 nM and 1000 nM (sheet 'Samples'), CATDS: 5.5720140806326597E-2; n = 1
# [2] = test system: TESK2; settings: read-out: apparent Kd; compound concentrations:100 nM and 1000 nM (sheet 'Samples'); n = 1
# [3] = test system: RAF1; settings: read-out: apparent Kd; compound concentrations: 100 nM and 1000 nM (sheet 'Samples'), CATDS: 0.155550656381887; n = 1
# [4] = test system: DCK; settings: read-out: apparent Kd, n = 1
# [5] = test system: TUBB6; settings: read-out: apparent Kd, n = 1
# [6] = test system: ARAF; settings: read-out: apparent Kd, compound concentrations: 100 nM and 1000 nM (sheet 'Samples'), n = 1
# [7] = test system: CAMK4; settings: read-out: apparent Kd, n = 1
# [8] = test system: PKM; settings: read-out: apparent Kd, compound concentrations: 100 nM and 1000 nM (sheet 'Samples'), n = 1
# [9] = test system: CSNK1G3; settings: read-out: apparent Kd; compound concentrations:100 nM and 1000 nM (sheet 'Samples'); n = 1
# [10] = test system: PI4KA; settings: read-out: apparent Kd; compound concentrations:100 nM and 1000 nM (sheet 'Samples'); n = 1
# [11] = test system: CDK10; settings: read-out: apparent Kd, n = 1
# [12] = test system: CDK12; settings: read-out: apparent Kd; compound concentrations:100 nM and 1000 nM (sheet 'Samples'); n = 1
# [13] = test system: CDK13; settings: read-out: apparent Kd, n = 1
# [14] = test system: IRAK1; settings: read-out: apparent Kd, n = 1
# [15] = test system: SLC25A6;SLC25A4; settings: read-out: apparent Kd, n = 1
# [16] = test system: CIT; settings: read-out: apparent Kd; compound concentrations:100 nM and 1000 nM (sheet 'Samples'); n = 1
# [17] = test system: DHCR24; settings: read-out: apparent Kd, n = 1
# [18] = test system: CAMK2D; settings: read-out: apparent Kd, n = 1
# [19] = test system: EPHA7; settings: read-out: apparent Kd; compound concentrations:100 nM and 1000 nM (sheet 'Samples'); n = 1
# [20] = test system: PSMC3; settings: read-out: apparent Kd, n = 1
# [21] = compound concentrations:100 nM and 1000 nM (sheet 'Samples')
compound,measurement,setting,value
CNC1=NC(=O)/C(=C/c2ccc3ncccc3c2)S1 [RO4595949-000],potency estimated from few doses,[1],1240 nM
CCn1cc(-c2ccnc3[nH]c(-c4cccc(CN(C)C)c4)cc23)c(-c2ccc(NC(=O)N(C)C)cc2)n1 [GSK1070916],potency estimated from few doses,[2],1310 nM
CCc1nc(-c2cccc(N(C)S(=O)(=O)c3ccccc3)c2)c(-c2ccnc(Nc3ccc(N4CCN(C(C)=O)CC4)nc3)n2)s1 [GSK1645895A],potency estimated from few doses,[3],1420 nM
O=S(=O)(CCOCc1ccc(-c2ccc3ncnc(Nc4ccc(OCc5cccc(F)c5)c(Cl)c4)c3c2)o1)c1ccccc1 [GW615311X],potency estimated from few doses,"[4]; compound concentrations: 100 nM and 1000 nM (sheet 'Samples'), CATDS: 2.31641141582303E-2",2110 nM
same,potency estimated from few doses,"[5]; compound concentrations: 100 nM and 1000 nM (sheet 'Samples'), CATDS: 2.6696132806602001E-2",1500 nM
CC(=O)N1CCN(c2ccc(Nc3nccc(-c4sc(C(C)C)nc4-c4cccc(NS(=O)(=O)c5ccccc5)c4)n3)cn2)CC1 [GSK1645872A],potency estimated from few doses,[6]; CATDS: 2.3399978491415799E-2,1560 nM
CC(C)c1nc(-c2cccc(NS(=O)(=O)c3c(F)cccc3F)c2F)c(-c2ccnc(Nc3ccc(N4CCOCC4)nc3)n2)s1 [GSK2008607A],potency estimated from few doses,[6]; CATDS: 1.81049419419274E-2,2030 nM
CN1CCN(Cc2ccc(-c3ccc4c(Nc5ccc(Oc6ccccn6)cc5)ccnc4c3)o2)CC1 [GW567140X],potency estimated from few doses,"[7]; compound concentrations: 100 nM and 1000 nM (sheet 'Samples'), CATDS: 3.2094924147275203E-2",2000 nM
same,potency estimated from few doses,[8]; CATDS: 3.4326075880393901E-2,1520 nM
Fc1ccc(-c2c(-c3ccncc3)[nH]c3nccnc23)cc1 [RO1155697-000],potency estimated from few doses,[7]; [21],1550 nM
Nc1nc(N)c2nc(-c3ccccc3)[nH]c2n1 [SKF-12778],potency estimated from few doses,[9],1180 nM
same,potency estimated from few doses,[4]; [21],1720 nM
same,potency estimated from few doses,[10],1400 nM
same,potency estimated from few doses,[5]; [21],1770 nM
N#Cc1cccc(Nc2nccc(-c3cnn4ncccc34)n2)c1 [GW778894X],potency estimated from few doses,[11]; [21],405 nM
same,potency estimated from few doses,[12],541 nM
same,potency estimated from few doses,[13]; [21],1160 nM
same,potency estimated from few doses,[14]; [21],896 nM
O=S(=O)(c1ccc(-c2ccnc3[nH]ccc23)cc1)N1CCCC1 [GSK846226A],potency estimated from few doses,[15]; [21],2020 nM
CNc1nccc(-c2c(-c3ccc(F)cc3)ncn2C2CCN(C)CC2)n1 [SB-222903],potency estimated from few doses,[16],670 nM
CNC(=O)c1ccccc1Nc1nc(Nc2cccc(CS(C)(=O)=O)c2)ncc1C.O=CO [GSK1520489A],potency estimated from few doses,"[14]; compound concentrations: 100 nM and 1000 nM (sheet 'Samples'), CATDS: 1.0270392688251299E-2",1150 nM
CC(=O)c1c(-c2ccncc2)[nH]c(-c2ccncc2)c1C [GW493036X],potency estimated from few doses,[16],173 nM
same,potency estimated from few doses,[9],842 nM
same,potency estimated from few doses,[17]; [21],1240 nM
CN1CCN(Cc2ccc(NC(=O)Nc3ccc(N(C)c4ccnc(Nc5ccc(CS(C)(=O)=O)cc5)n4)cc3)cc2)CC1.Cl [GW827654A],potency estimated from few doses,"[11]; compound concentrations: 100 nM and 1000 nM (sheet 'Samples'), CATDS: 3.5844771224848297E-2",1570 nM
Cl.Oc1ccc2ncnc(Nc3ccc(OCc4ccccc4)cc3)c2c1 [GI262866A],potency estimated from few doses,[18]; [21],388 nM
Cc1ccc(-n2nc(C(C)(C)C)cc2NC(=O)Nc2ccc(OCCN3CCOCC3)cc2)cc1 [BIRB0876BS],potency estimated from few doses,[19],1830 nM
NC(=O)c1cccnc1COc1cc(-c2ccc(N3CCOCC3)nc2)cc2ncccc12 [BI01125081],potency estimated from few doses,[19],1500 nM
Fc1cccc(COc2ccc(Nc3ncncc3C#Cc3ccccc3)cc2Cl)c1 [GW651576X],potency estimated from few doses,"[20]; compound concentrations: 100 nM and 1000 nM (sheet 'Samples'), CATDS: 4.80880541633023E-2",1950 nM
COc1cc(F)c(F)c(F)c1C(=O)c1cnc(NC2CCN(S(C)(=O)=O)CC2)nc1N [RO4600703-000],potency estimated from few doses,[12],2300 nM
COc1ccc(C2=C(Nc3cccc(O)c3)C(=O)NC2=O)cc1 [SB-390766],potency estimated from few doses,[10],1330 nM
COc1ccc(Nc2nccc(N3CCC(NC(=O)Nc4cccc(OC)c4)C3)n2)cc1 (stereo not shown) [GSK1379742A],potency estimated from few doses,"[17]; compound concentrations: 100 nM and 1000 nM (sheet 'Samples'), CATDS: 0.157459675408709",1060 nM
Cn1cc(C2=C(c3ccccc3[N+](=O)[O-])C(=O)NC2=O)c2ccccc21 [RO0317753-000],potency estimated from few doses,"[18]; compound concentrations: 100 nM and 1000 nM (sheet 'Samples'), CATDS: 9.7402766920506798E-2",597 nM
Cc1[nH]nc2c1N=C(c1ccccc1Cl)c1cc([N+](=O)[O-])ccc1N2 [RO0274406-000],potency estimated from few doses,[8]; CATDS: 7.8896221929170104E-2,922 nM
COc1cccc(C2=C(c3cn(C)c4c(C)cccc34)C(=O)NC2=O)c1 [RO3301012-000],potency estimated from few doses,"[15]; compound concentrations: 100 nM and 1000 nM (sheet 'Samples'), CATDS: 9.9606855520270293E-2",1850 nM
CCCCCNC(=O)[C@@H]1CCCN2C(=O)CC[C@H](NC(=O)[C@H](Cc3ccc(OP(=O)(O)O)cc3)NC(C)=O)C(=O)N12 [RO0324694-000],potency estimated from few doses,[20]; [21],1910 nM
COc1ccc(-c2nn3ncccc3c2-c2ccnc(Nc3ccc4c(c3)OCCO4)n2)cc1 [GW827106X],potency estimated from few doses,"[13]; compound concentrations: 100 nM and 1000 nM (sheet 'Samples'), CATDS: 4.6663696277222499E-2",1770 nM
